RECQ1 helicase = inhibitors of human RECQ1 DNA helicase | AID 2549 | RECQ1 DNA unwinding, red fluorescence kinetic read | 240,000 compounds, 0.54% hits | Potency, µM (titrated, usually from 57.3 µM), without a hit: at the highest dose activity, negative = inhibition, usual class: inhibitors | P46063;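 further: plate controls were vehicle for no effect and no enzyme for full effect; nearly all actives have a fitted effect of over 30% in size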
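RECQ1T1 50 nM; forked duplex (20 bp + 30-nt ss tails) 200 nM, ATP 2 mM final; pH 8.0, 2 mM MgCl2, 2.5 ug/ml poly(dI-dC); 15 min compound preincubation; discontinuous kinetic read over 2 h at RT.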
APE1 inh = inhibitors of human APE1 endonuclease | recombinant APE1, TAMRA/BHQ-2 abasic DNA cleavage fluorescence | 350,000 compounds, 0.35% hits | Potency, µM (doses to about 65.8 µM), for inactives: at the highest dose activity change, negative = inhibition, most hits filed as inhibitors;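 further: plate controls were vehicle for no effect and reference inhibitor for full effect; nearly all actives have a fitted effect of over 55% in size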
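Enzyme (0.75 nM final) and test compound are incubated 15 min at room temperature before adding 50 nM quenched THF abasic-site duplex. Cleavage dequenches TAMRA, followed at 525/598 nm over three reads one minute apart.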
L3MBTL1 inh = L3MBTL1 (human) inhibition; AlphaScreen L3MBTL1–H3K9me1 peptide binding; 230,000 compounds, 0.66% hits; Potency, µM (series often up to 57.1 µM), for inactives: top-dose activity, negative = inhibition, usual class: inhibitors; AID 485360; further: nearly all actives have a fitted effect of over 60% in size
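Read-out is AlphaScreen signal from streptavidin donor and nickel chelate acceptor beads (10 ug/mL final each) bridging L3MBTL1 (50 nM) and biotinylated K9-monomethylated H3(1-15) peptide (75 nM), after 30 min compound exposure at room temperature.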
RGS12 GoLoco inh = inhibitors of human Gai1-RGS12 GoLoco interaction (red fluorophore). P63096. Gai1:RGS12 GoLoco peptide FP, rhodamine, 10 min. Potency, µM (titrated, usually from 61.6 µM), for inactives: at the top dose activity, negative = inhibition, usual class: inhibitors. 230,000 compounds, 0.44% hits; active means well fitted inhibition curve with a large enough effect, not every such curve was filed as active; inactive means no such curve, though single readings can be large or run the other way; further: nearly all actives have a fitted effect of over 30% in size
KDM4E inh = inhibitors of human JMJD2E histone demethylase | JMJD2E catalytic domain, FDH-coupled NADH fluorescence (FDH is formaldehyde dehydrogenase) | Potency, µM (doses to about 57.1 µM), for inactives: top-dose activity change, negative = inhibition, usual class: inhibitors | 230,000 compounds, 1.6% hits | AID 2147; active means well fitted inhibition curve with a large enough effect, not every such curve was filed as active; inconclusive means small, poorly fitted or top-dose-only effect, or another doubt; inactive means no such curve, though single readings can be large or run the other way;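 further: 0% = wells with enzyme and -100% = buffer wells without enzyme; nearly all actives have a fitted effect of over 50% in size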
BLM inh = Bloom syndrome helicase (human) inhibition; P54132; recombinant BLM DNA unwinding, fluorescence dequenching; Potency, µM (series often up to 56.1 µM), for the others: top-dose activity change, negative = inhibition, usual class: inhibitors; 350,000 compounds, 0.2% hits; AID 2528;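 further: plate controls were vehicle for no effect and no enzyme for full effect; nearly all actives have a fitted effect of over 35% in size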
An asterisk follows results filed as active; i = inactive; ? = inconclusive; nt = not tested or not shown; ! = not active in a repeat; [ ] = dose if it differs, or a comment. The sample as a whole holds a higher share of hits than the screen did. Unless noted, the call rests on the fitted dose curve; in most records, active means well fitted curve in the direction sought with a large enough effect; inconclusive means small, poorly fitted or top-dose-only effect, or another doubt; inactive means no such curve, though single readings can be large; an effect the other way counts as inactive or inconclusive. Unless noted, on the % scale 0 is the no-effect control and ±100 the full control effect; potency means the concentration at half of the fitted maximal effect.

SMILES	RECQ1 helicase	APE1 inh	L3MBTL1 inh	RGS12 GoLoco inh	KDM4E inh	BLM inh
CCCCCOc1ccccc1CN1C(=O)C(=O)c2cc(C)ccc21	nt	nt	nt	nt	nt	-12.0%
CCOC(=O)c1cnc(-n2nc(C)cc2C)nc1Nc1ccc(N(C)C)cc1	-2.3%	29.7%	3.16µM*	-9.0%	1.5%	2.1%
O=[N+]([O-])c1cccc(N=Cc2sc3ccccc3c2O)c1	i	1.2%	-16.2%	13.3%	28.2µM*	-3.2%
Cc1ccc(C2(C)NC(=O)N(CC(=O)Nc3ccccc3N3CCCC3)C2=O)cc1 (stereo not drawn)	nt	35.3%	2.82µM*	nt	nt	nt
CC1=CC(C)C2COC(c3ccc[n+](C)c3)C1C2C (stereo not drawn)	-1.8%	1.7%	14.7%	28.2µM*	-1.9%	-6.6%
Cc1cc(C)n(CCC(=O)N/N=C/c2ccc(O)cc2)n1	-10.3%	3.8%	6.1%	-7.4%	-1.7%	-1.2%
COC(=O)CCCC1=CC2=C(c3ccccc3)C(=O)C(C)(OC(=O)C3CCCC3)C(=O)C2=CN1CCCCO (stereo not drawn)	1.3%[11.5 µM]	1.0%[12.4 µM]	nt	-10.9%[14.2 µM]	?	-15.0%[12.4 µM]
Cc1ccc(O)c(/C=N/NC(=O)c2[nH]ncc2Br)c1	-8.5%	16.6%	-9.3%	15.1%	3.16µM*	-6.1%
Cc1cc2c(n1-c1ccc(C(=O)O)cc1)CCCCC2	nt	5.97µM*	nt	nt	nt	-0.7%
CCOC(=O)N1CCN(S(=O)(=O)c2ccc(C(=O)NNc3nc4cc(C)cc(C)c4s3)cc2)CC1	-8.9%	?	?	-4.2%	25.1µM*	-5.6%
COc1cc2nc(N3CCN(C(=O)[C@H]4CCCO4)CC3)nc(N)c2cc1OC	i	-5.3%	nt	1.5%	?	1.1%
O=C(O)c1cccc(CN2C(=O)c3ccccc3C2=O)c1	nt	1.5%	nt	nt	nt	-1.1%
CCCN1C/C(=C/c2ccc3c(c2)OCO3)C(=O)/C(=C/c2ccc3c(c2)OCO3)C1	-5.9%	-1.4%	-4.5%	-0.4%	10µM*	-0.6%
COc1cccc(-c2cn3nc4c(nc3n2)CCCC4)c1	-6.1%	-1.8%	4.7%	62.1%	22.4µM*	-11.7%
O=C(O)c1ccc(-n2cccc2/C=C2/SC(=O)N(CC(=O)N3CCCC3)C2=O)cc1	nt	3.36µM*	nt	nt	nt	-6.0%
C=C1C[C@]23C[C@@]1(O)CC[C@H]2[C@@]12C=C[C@H](O)C(C)(C(=O)O1)[C@H]2[C@@H]3CC(=O)O	-2.6%	-11.8%	nt	5.5%	4.0%	2.4%
C=CC1=C(C)C2=Cc3c(C=C)c(C)c4[n]3[Sn+2][n]3c(c(C)c(CCC(=O)O)c3=CC3=NC(=C4)C(C)=C3CCC(=O)O)=CC1=N2	39.8µM*	8.91µM*	nt	1.41µM*	?	-22.3%
CC1CC2(C)Oc3ccccc3C3OCC1(COC(=O)Nc1ccccc1)C(C)C32 (stereo not drawn)	i	-5.8%	nt	0.7%	-1.4%	-10.8%
CCN(CC)c1ccc(/C=C2/C(=O)c3ccc(C(=O)O)cc3C2=O)cc1	-19.0%	?	25.1µM*	26.2%	-3.0%	-7.3%
Clc1ccc(-c2cn3nc4c(nc3n2)CCCC4)cc1	-0.2%	-3.3%	nt	20.6%	?	-4.9%
O=C(/C=C/c1ccc(O)c(O)c1)O[C@@H]1C[C@@](O)(C(=O)O)C[C@H](O)[C@@H]1O	3.2%	?	nt	-11.4%	?	-1.9%
Oc1cccc(C=NCc2ccccc2)c1O	-23.0%	?	nt	65.7%	12.6µM*	-17.1%
Cc1[nH]ccc(=O)c1OCc1ccccc1	3.3%	0.4%	-2.0%	-0.2%	-0.1%	-1.2%
O=C1N/C(=C\c2ccc(O)cc2)C(=O)c2ccccc21	i	?	-3.8%	7.9%	-8.1%	31.6µM*
C=CCNC(=S)N/N=C(\C)c1ccccn1	i	-4.2%	nt	13.5%	8.91µM*	2.6%
COc1cc(C(=O)Nc2ccc3[nH]c(=O)sc3c2)cc(OC)c1OC	nt	nt	nt	nt	nt	-4.2%
Cc1cc(C)c2c(=O)n(CC(=O)N3CCC(Cc4ccccc4)CC3)sc2n1	7.6%	-3.5%	-8.8%	-3.1%	?	-2.3%

Screening results as filed in PubChem BioAssay.
